Sampled rows, rich in hits. Any-hit rate of the full collection: about 7.2%.
VLA-4 inh: inhibition in a human VLA-4 binding assay; P13612; VLA-4 expressing cells, ligand binding flow cytometry; inhibition, % (about 7 µM as worked out from the volumes in the protocol); 330,000 tested, 0.2% active; AID 2557; in the data active = inhibition above about 50%
ALR inh: human ALR oxidase inhibition via reduced H2O2. purified ALR, DTT oxidation, H2O2 HRP-luminol luminescence. inhibition, % (test concentration not listed). P55789. 290,000 tested, 3.8% active;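 active = mean replicate inhibition above about 79%, with every replicate also reaching it, limit read from the data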
AHR act: human AHR activation; P35869; AHR-responsive luciferase reporter cells, luminescence; activation, % at 5 µM; 320,000 tested, 2.5% active; AID 2796; in the data active = activation above about 47%;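 also: 0% = vehicle wells and 100% = reference agonist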
SUMO Mot1 rescue: inhibitors of SUMOylation pathway: yeast Mot1-301 growth rescue; S. cerevisiae Mot1-301 growth rescue, ATP luminescence, 38.5C; percent above DMSO median, 100 means doubled; growth rescue, % at 18.8 µM; 320,000 tested, 1% active;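 active = every valid replicate shows activation above 250% relative to neutral control wells; inactive = the rest, any valid replicate at or below 250%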;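 also: OY570 slx delta 5 strain wells were the positive control but not used for scaling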
Bfl-1 A1 inh: inhibitors of the anti-apoptotic protein A1, read as caspase activation. MEF A1-2A-BIM cells, Caspase-Glo 3/7 luminescence, 3 h; percent of clofoctol response, vehicle zero. caspase activation, % (no concentration beside the values). 330,000 tested, 0.066% active;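 active = over half of replicate activation scores above 10%, or exactly half above 10 with the replicate mean above 10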
Efflux pump mplx: inhibitors of Candida antifungal efflux pumps expressed in yeast; S. cerevisiae Candida pump triplex, Nile Red efflux; inhibition, % at 10 µM; 330,000 tested, 0.44% active;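 active = plate passing quality check with inhibition over a set limit, or well fluorescence over plate mean plus 4 SD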;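 also: Nile Red retained in pooled yeast measured as flow cytometry median fluorescence; 0% = buffer negative control and 100% = Enniatin B positive control; higher means more Nile Red kept so more efflux inhibition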
Mot1 SUMO dose: inhibits SUMO pathway, affecting Mot1-301 yeast growth | 2,300 tested, under 10 active | growth activity, percent, % at 42 µM | shares compounds with SUMO Mot1 rescue | AID 493004 | S. cerevisiae Mot1-301 galactose growth, ATP luminescence, 24 h; -100 = growth of slx-deleted rescue strain;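 active = Signal drops as the depositor expects, and the fitted half-maximal dose is no more than ten times the top valid tested dose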;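 also: more negative values mean stronger growth rescue toward the control strain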
Active calls of the source: *; i = inactive; ? = inconclusive; . = no result given; + = active, no number; [ ] = dose if it differs, or a comment.

SMILES	VLA-4 inh	ALR inh	AHR act	SUMO Mot1 rescue	Bfl-1 A1 inh	Efflux pump mplx	Mot1 SUMO dose
CCCn1nc(C(=O)NNC(=O)c2cc(S(=O)(=O)NC)ccc2Br)c2ccccc2c1=O	0	-25	-1	549*	-1	0	-1
Cc1cc(S(=O)(=O)NC2CC(C)(C)NC(C)(C)C2)c(Cl)cc1Cl	11	-12	2	11	0	0	.
O=C(NCCCn1ccnc1)Nc1cccc2ccccc12	4	-16	16	762*	1	0	0
C=CCn1c(=N)c(C(=O)NCCCOC)cc2c(=O)n3ccccc3nc21	13	-3	10	603*	0	0	0
CCn1cc(Cl)c(C(=O)NNC(=O)CCn2ccc([N+](=O)[O-])n2)n1	-9	-1	1	-3	1	-1	.
Cc1ccc([C@@H]2CC=C(C(=O)O)[C@H](c3ccc(Br)cc3)N2S(=O)(=O)c2ccc(C)cc2)cc1	18	.	1	.	.	0	.
O=C(COc1ccc(-c2nnco2)cc1)NC1CCS(=O)(=O)C1 (stereo not given)	-21	-11	3	13	1	0	.
CCOC1(OCC)C(c2ccc(Cl)cc2)C(C#N)(C#N)C1(OCC)OCC (stereo not given)	-1	.	0	495*	1	0	-1
CC(C)(C)C(=O)C(Cl)C(=O)Nc1ccccc1 (stereo not given)	4	3	6	604*	1	0	-4
Cc1c(N=Cc2cc(Br)cc(Br)c2O)cccc1C(=O)O	22	98*	1	919*	0	0	0
Cc1ccc(Cn2c(=O)c3ccccc3n3nc(C)cc23)cc1	2	.	2	-17	0	0	.
CN1CCN(/N=C/c2ccc(OCc3ccccc3)cc2)CC1	4	-8	3	-19	?	0	.
COc1ccccc1CNC(=O)CN(c1ccc(C)cc1)S(=O)(=O)c1c(C)n[nH]c1C	9	1	7	912*	0	0	-1
Cn1c(CCN2CCOCC2)nc2cc(NC(=O)COc3ccccc3)ccc21	3	8	-3	+	0	0	1
Cn1c(=O)c2c(nc(N/N=C/c3cccnc3)n2Cc2ccccc2)n(C)c1=O	14	32	36	135	1	0	.
C=CCn1c(-c2cc(Cl)ccc2OC)n[nH]c1=S	2	42	1	1	0	0	.
COc1ccc(-c2csc(Nc3cc(C)ccn3)n2)cc1C	11	-1	1	515*	-1	0	0
COc1ccc(-c2nc(SCC(=O)N(CC(C)C)c3c(N)n(Cc4ccccc4)c(=O)[nH]c3=O)n[nH]2)cc1	2	-8	1	-3	-2	0	.
COc1ccc(N2CCN(C(=O)c3ccccc3NS(=O)(=O)c3ccc(C)cc3)CC2)cc1	8	24	.	4	0	0	.
CCN(CC)c1ccc(N=Cc2ccc(N(CC)CC)cc2O)cc1	i	18	7	-4	-1	0	.
O=C(Cc1ccc(F)cc1)Nc1nc(-c2ccc(F)cc2)cs1	5	-2	-9	+	1	0	-1
O=C(CN1CCCc2ccccc21)N1CCc2ccccc21	-8	5	7	-5	0	0	.
COC(=O)c1cccc(NC(=O)c2cccnc2)c1	-8	-2	10	+	0	0	0
COc1ccc2cc(CCNS(=O)(=O)c3c(C)cc(C)cc3C)c(=O)[nH]c2c1	8	3	-2	-4	0	0	.
O=C(NC1(C(F)(F)F)N=C2SCCN2C1=O)c1cccnc1 (stereo not given)	-3	-9	1	-2	0	0	.
Cc1ccccc1C(=O)NNC(=O)/C=C/c1ccccc1	-3	-7	4	-9	0	0	.
COc1ccccc1CNC(=O)C1CCC(=O)N1C(C)C (stereo not given)	7	.	16	595*	1	0	0
